Assay results from PubChem BioAssay AID1159580 (chemical genetic matrix, 2015).
Among all 5,500 compounds or so, about 2,000 (36%) were called active. About 18% were inconclusive and are not listed. Rule as the data show it: active = normalized growth mostly below about 0.91 (no sharp cut-off); inconclusive = no clear call, values can overlap the other calls; inactive = mostly above about 0.92. Some of the results follow.

Assay: chemical genetic growth profiling, strain panel (AID 1159580);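 also: tested at 20 µM; growth read once vehicle control cultures reached saturation at 30 °C; 1 = growth at the plate median or of vehicle wells; lower values mean less growth of the strain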
Details: S. cerevisiae deletion strains, growth OD
[1] = locus YDL101C, strain DUN1, hits give low values
[2] = locus YHR030C, strain SLT2, hits give low values

Measured: normalized growth

N#Cc1cccc(CSc2nc3ccc(C(F)(F)F)cc3[nH]2)c1
inactive: locus YAR019C, strain CDC15, hits give low values 0.965 | locus YBL105C, strain PKC1, hits give low values 0.968 | locus YBR135W, strain CKS1, hits give low values 0.973 | locus YBR136W, strain MEC1, hits give low values 0.968 | locus YBR160W, strain CDC28, hits give low values 0.968 | locus YDL017W, strain CDC7, hits give low values 0.972 | locus YDL028C, strain MPS1, hits give low values 0.978 | [1] 0.969 | locus YDL108W, strain KIN28, hits give low values 0.973 | locus YDL132W, strain cdc53, hits give low values 0.976 | locus YDL214C, strain PRR2, hits give low values 0.893 | locus YDR052C, strain DBF4, hits give low values 0.962 | locus YDR054C, strain cdc34, hits give low values 0.962 | locus YDR226W, strain ADK1, hits give low values 0.969 | locus YDR477W, strain SNF1, hits give low values 0.903 | locus YER123W, strain YCK3, hits give low values 0.881 | locus YER133W, strain GLC7, hits give low values 0.895 | locus YFL009W, strain cdc4, hits give low values 0.974 | locus YFL029C, strain CAK1, hits give low values 0.966 | locus YFR003C, strain YPI1, hits give low values 0.97 | locus YFR019W, strain FAB1, hits give low values 0.936 | locus YFR028C, strain CDC14, hits give low values 0.971 | locus YGR040W, strain KSS1, hits give low values 0.908 | locus YGR052W, strain FMP48, hits give low values 0.938 | locus YGR092W, strain DBF2, hits give low values 0.933 | [2] 0.858 | locus YHR079C, strain IRE1, hits give low values 0.851 | locus YHR082C, strain KSP1, hits give low values 0.965 | locus YHR205W, strain SCH9, hits give low values 0.898 | locus YIL147C, strain SLN1, hits give low values 0.972 | locus YJL095W, strain BCK1, hits give low values 0.901 | locus YJL128C, strain PBS2, hits give low values 0.909 | locus YJL157C, strain FAR1, hits give low values 0.89 | locus YJR016C, strain ILV3, hits give low values 0.97 | locus YJR066W, strain TOR1 (second series), hits give low values 0.848 | locus YJR066W, strain TOR1, hits give low values 0.935 | locus YKL048C, strain ELM1, hits give low values 0.963 | locus YKL067W, strain YNK1, hits give low values 0.889 | locus YKL101W, strain HSL1, hits give low values 0.901 | locus YKL193C, strain SDS22, hits give low values 0.973 | locus YKL203C, strain TOR2, hits give low values 0.937 | locus YLR133W, strain CKI1, hits give low values 0.898 | locus YLR403W, strain SFP1, hits give low values 0.907 | locus YML070W, strain DAK1, hits give low values 0.889 | locus YMR001C, strain CDC5, hits give low values 0.971 | locus YMR205C, strain PFK2 (second series), hits give low values 0.924 | locus YMR277W, strain FCP1, hits give low values 0.969 | locus YNL006W, strain LST8, hits give low values 0.97 | locus YNL020C, strain ARK1, hits give low values 0.892 | locus YNL161W, strain CBK1, hits give low values 0.965 | locus YNL183C, strain NPR1, hits give low values 0.92 | locus YNL207W, strain RIO2, hits give low values 0.966 | locus YNL222W, strain SSU72, hits give low values 0.976 | locus YNL307C, strain MCK1 (second series), hits give low values 0.89 | locus YOL078W, strain AVO1, hits give low values 0.974 | locus YOL136C, strain PFK27, hits give low values 0.858 | locus YOR061W, strain CKA2, hits give low values 0.9 | locus YOR119C, strain RIO1, hits give low values 0.962 | locus YOR231W, strain MKK1, hits give low values 0.871 | locus YOR329C, strain SCD5, hits give low values 0.96 | locus YPL031C, strain PHO85, hits give low values 0.88 | locus YPL153C, strain RAD53, hits give low values 0.899 | locus YPL204W, strain HRR25, hits give low values 0.877 | locus YPL209C, strain IPL1, hits give low values 0.967 | locus YPL256C, strain CLN2, hits give low values 0.882 | locus YPR025C, strain CCL1, hits give low values 0.972 | locus YPR106W, strain ISR1, hits give low values 0.956 | locus YPR111W, strain DBF20, hits give low values 0.946 | strain NNK1, hits give low values 0.944 | strain TSCII, hits give low values 0.965
active: locus YLR113W, strain HOG1, hits give low values 0.793

Cc1c(C)c(C)c(CSc2nc3ccccc3[nH]2)c(C)c1C
inactive: locus YAL013W, strain DEP1, hits give low values 1.01 | locus YBR229C, strain ROT2, hits give low values 1.02 | locus YCL061C, strain MRC1, hits give low values 1.04 | [1] 1.03 | locus YDL134C, strain PPH21, hits give low values 1.02 | locus YDR150W, strain NUM1, hits give low values 1.02 | locus YEL061C, strain CIN8, hits give low values 1.03 | locus YGR078C, strain PAC10, hits give low values 1.03 | [2] 1.08 | locus YHR087W, strain rtc3, hits give low values 1.04 | locus YJL187C, strain SWE1, hits give low values 1.01 | locus YJR043C, strain POL32, hits give low values 1.04 | locus YJR075W, strain HOC1, hits give low values 1.07 | locus YKL190W, strain CNB1, hits give low values 1.03 | locus YLR039C, strain RIC1, hits give low values 1.02 | locus YLR058C, strain SHM2 (second series), hits give low values 1.06 | locus YLR085C, strain ARP6, hits give low values 1.01 | locus YLR262C, strain YPT6, hits give low values 1.03 | locus YML094W, strain GIM5, hits give low values 1.03 | locus YMR219W, strain ESC1, hits give low values 1.01 | locus YMR263W, strain SAP30, hits give low values 1.03 | locus YNL153C, strain GIM3, hits give low values 1.05 | locus YNL298W, strain CLA4 (second series), hits give low values 1.05 | locus YNL322C, strain KRE1, hits give low values 1.02 | locus YNR030W, strain Alg12, hits give low values 1.03 | locus YPL055C, strain LGE1, hits give low values 1.08 | locus YPL241C, strain CIN2, hits give low values 1.03 | locus YPR135W, strain CTF4, hits give low values 1.26
